Source: PubChem BioAssay (NCI)
Where “and” joins values, the source holds several entries; their conditions need not be identical. Identical values can stand only once. About 83,000 compounds went through this panel and 20% of them were active in at least one assay; those are over-represented in the sample as a whole.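 96-well plates, one dose, 48 hours. Percent growth reported; active if below 10.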 Calls of active or inactive are those of the source.

How the values were obtained:
Test in all cases: NCI-60 one-dose screen, 48 h (100 = growth as untreated, 0 = no growth, -100 = all killed)
Conditions in all cases: 10 µM unless noted
[1] = test system: SK-MEL-2 melanoma
[2] = test system: EKVX NSCLC
[3] = test system: SN12C renal
[4] = test system: UO-31 renal
[5] = test system: ACHN renal
[6] = test system: CAKI-1 renal
[7] = test system: A498 renal
[8] = test system: HL-60(TB) leukemia
[9] = test system: CCRF-CEM leukemia
[10] = test system: MOLT-4 leukemia
[11] = test system: SR leukemia
[12] = test system: RPMI-8226 leukemia
[13] = test system: OVCAR-8 ovarian
[14] = test system: OVCAR-5 ovarian
[15] = test system: OVCAR-4 ovarian
[16] = test system: SK-OV-3 ovarian
[17] = test system: IGROV1 ovarian
[18] = test system: OVCAR-3 ovarian
[19] = test system: HS 578T breast
[20] = test system: TK-10 renal

Measured: growth

CN1[C@@H](CC(=O)c2ccccc2)CCC[C@H]1CC(=O)c1ccccc1
inactive: [1] 42.8% | [2] 96.7% | [3] 96.6% | [4] 83.7% | [5] 97.3% | [6] 101% | [7] 115% | [8] 116% | [9] 111% | [10] 111% | [11] 111% | [12] 120% | [13] 93.3% | [14] 101% | [15] 107% | [16] 117% | [17] 26.5% | [18] 101% | [19] 83%

CC[C@H](C)[C@H](NC(=O)[C@H]1CCCCN1C)C(=O)N(C)[C@H](C[C@@H](OC(C)=O)c1cccc(C(=O)N[C@@H](Cc2ccccc2)C[C@H](C)C(=O)OC)n1)C(C)C
inactive: [1] 22.1% | [2] 53.4% | [3] 29.8% | [4] 40.7% | [20] 34.4% | [5] 24.6% | [6] 25.4% | [9] 14.4% | [11] 12.2% | [12] 20% | [13] 12% | [14] 39% | [15] 48.8% | [16] 13.8% | [17] 29% | [19] 19.9%
active: [7] -5.01% | [18] -18.1%

CC/C(Cc1ccccc1)=C(\c1ccc(OCCN2CCCC2)cc1)c1ccc(OC(=O)NCc2ccccc2)cc1
active: [11] -28.2% | [12] -6.25%
inactive: [1] 95.2% | [2] 66.9% | [3] 54.2% | [4] 33.8% | [20] 84.7% | [5] 63% | [6] 87.8% | [7] 74.1% | [9] 33.7% | [10] 11.7% | [13] 62.2% | [14] 75.9% | [16] 91.9% | [18] 78.4% | [19] 69.5%

CCN1C(=O)NC(=O)C(C)(N2C(=O)c3c(F)c(F)c(F)c(F)c3C2=O)C1=O (stereo not given)
active: [5] -57.7% | [6] -46.7% | [10] -51.3% | [11] -64.6% | [12] 2.56% | [13] 3.31% | [15] 1.91% | [17] -58.8% | [18] -89.9%
inactive: [1] 16.8% | [2] 104% | [3] 33.6% | [4] 25.1% | [20] 34.5% | [7] 99.2% | [9] 19.5% | [14] 42.7% | [16] 96.9% | [19] 12.1%

O=[N+]([O-])c1ccc2scc3c4ccccc4nc-3c2c1
inactive: [2] 37.1% | [7] 44.9% | [11] 15.9% | [16] 45.8%
active: [1] -63.2% | [4] -85.4% | [20] -53.7% | [5] -97.5% | [6] -40.6% | [8] 1.24% | [9] -12.3% | [10] -11.7% | [12] -29.5% | [13] -62.3% | [14] -77.1% | [15] -88.5% | [17] -59% | [18] -99%

O=C=Nc1ccc(Br)cc1
inactive: [1] 109% | [2] 102% | [3] 111% | [4] 102% | [20] 109% | [5] 114% | [6] 104% | [7] 94.2% | [9] 103% | [10] 111% | [11] 98.5% | [12] 98.9% | [13] 107% | [14] 109% | [16] 99.1% | [17] 112% | [18] 105% | [19] 106%

CCCCn1c(=O)c(C(=O)NCc2ccccc2Cl)c(O)c2ccccc21
inactive: [1] 94.3% | [2] 56.5% | [4] 73.4% | [20] 84.3% | [5] 81.3% | [6] 79.6% | [7] 71.2% | [8] 60.7% | [9] 43.7% | [10] 58.4% | [11] 60.4% | [12] 40.1% | [13] 81.1% | [14] 109% | [15] 82.4% | [16] 80.8% | [17] 74.9% | [18] 78.9% | [19] 101%

CC(C)c1cccc(C(C)C)c1O
inactive: [1] 113% | [2] 101% and 94.5% | [3] 108% and 104% | [4] 88% | [20] 116% and 94.6% | [5] 104% and 105% | [6] 95.1% and 88.4% | [7] 112% and 113% | [9] 107% and 90.6% | [12] 101% and 100% | [13] 102% | [14] 106% and 112% | [15] 107% and 95.3% | [16] 113% and 96.9% | [17] 107% | [18] 112% and 101% | [19] 105% and 94.9%

NC(N)=NC(N)=Nc1ccc(Cl)cc1
inactive: [1] 111% | [2] 93% | [3] 103% | [4] 95.2% | [20] 115% | [5] 93.9% | [8] 48.4% | [9] 89.7% | [10] 93.3% | [12] 94.2% | [13] 121% | [14] 92.1% | [16] 110% | [17] 116% | [18] 105%

C/C(=N/OC(=O)N(C)C)c1ccc(Cl)c(Cl)c1
inactive: [1] 111% | [2] 123% | [3] 95% | [4] 94.7% | [20] 101% | [5] 112% | [6] 102% | [7] 99.6% | [9] 98.2% | [10] 86.3% | [11] 74.5% | [12] 89% | [13] 104% | [14] 100% | [15] 119% | [16] 116% | [17] 105% | [18] 113% | [19] 116%

O=[N+]([O-])c1cc(Cl)c(Cl)cc1Cl
inactive: [1] 143% and 119% | [2] 106% and 113% | [3] 94.6% and 108% | [4] 104% and 95.4% | [20] 120% | [5] 104% and 109% | [6] 100% and 107% | [7] 104% | [9] 105% and 106% | [10] 102% and 103% | [11] 86.5% and 108% | [12] 97.4% and 112% | [13] 108% | [14] 110% and 99.6% | [15] 108% and 113% | [16] 123% and 110% | [17] 111% and 109% | [18] 119% | [19] 95.9%

O=C(O)C(F)F
inactive: [1] 120% | [2] 101% | [4] 94.9% | [20] 97.7% | [5] 116% | [6] 102% | [7] 84.4% | [8] 96% | [9] 110% | [10] 102% | [11] 109% | [12] 114% | [13] 105% | [14] 106% | [15] 112% | [16] 98.5% | [17] 114% | [18] 115% | [19] 96.2%

CC(=O)Nc1nc2c(s1)C1=CC[C@H]3[C@@H]4CC[C@H](OC(C)=O)[C@@]4(C)CC[C@@H]3[C@@]1(C)CC2
inactive: [1] 50.3% | [2] 82.9% | [3] 69.7% | [4] 72.7% | [20] 96.2% | [5] 67.7% | [6] 24.4% | [7] 62.1% | [9] 57.7% | [10] 82.9% | [12] 30.8% | [13] 70.8% | [14] 92.7% | [15] 69.4% | [16] 68.4% | [17] 62.5% | [18] 20.1% | [19] 39%

ClC1OC(Cl)(Cl)C(Cl)(Cl)OC1(Cl)Cl (stereo not given)
inactive: [1] 113% | [2] 100% | [3] 95.1% | [4] 81.4% | [20] 107% | [5] 99.7% | [6] 99% | [7] 131% | [10] 97.1% | [13] 101% | [14] 93.4% | [16] 111% | [17] 104% | [18] 110% | [19] 135%
